# Source: ChEMBL document CHEMBL3433997, “St. Jude Leishmania screening dataset” (2016)
# Experiments:
# Format in all cases: functional
# [1] = target: Solute carrier family 2, facilitated glucose transporter member 1 (Homo sapiens) (UniProt P11166); assay: ST_JUDE_LEISH: Cytotoxicity at 2uM final concentration against transgenic Leishmania Mexicana promastigotes LmGLUT1 that are glucose transport deficient and complemented with the human glucose transporter GLUT1. Activity is measured by DNA content using SYBR green in vitro
# Chain of Solute carrier family 2, facilitated glucose transporter member 1 (Homo sapiens) (P11166 whole entry): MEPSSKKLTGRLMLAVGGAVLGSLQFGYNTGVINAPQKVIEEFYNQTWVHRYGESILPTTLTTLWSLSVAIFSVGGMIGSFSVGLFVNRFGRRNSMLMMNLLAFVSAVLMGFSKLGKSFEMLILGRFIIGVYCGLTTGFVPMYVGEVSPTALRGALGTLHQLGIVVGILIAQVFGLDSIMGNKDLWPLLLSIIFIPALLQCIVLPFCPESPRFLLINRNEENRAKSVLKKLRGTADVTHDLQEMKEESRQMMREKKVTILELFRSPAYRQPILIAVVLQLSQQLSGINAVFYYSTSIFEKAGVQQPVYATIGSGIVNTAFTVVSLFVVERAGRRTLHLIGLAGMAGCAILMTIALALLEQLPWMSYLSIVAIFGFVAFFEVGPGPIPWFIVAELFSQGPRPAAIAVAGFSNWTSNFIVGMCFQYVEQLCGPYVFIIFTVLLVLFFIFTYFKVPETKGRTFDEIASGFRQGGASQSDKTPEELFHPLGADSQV
# [2] = target: Hexose transporter 1 (Plasmodium falciparum) (UniProt O97467); assay: ST_JUDE_LEISH: Cytotoxicity at 2uM final concentration against transgenic Leishmania Mexicana promastigotes LmPfHT that are glucose transport deficient and complemented with the Plasmodium falciparum hexose transporter. Activity is measured by DNA content using SYBR green in vitro
# [3] = target: Glucose transporter (Leishmania mexicana) (UniProt O61059); assay: ST_JUDE_LEISH: Cytotoxicity at 2uM final concentration against transgenic Leishmania Mexicana promastigotes LmGT2 that are glucose transport deficient and complemented with the L. Mexicana glucose transporter 2. Activity is measured by DNA content using SYBR green in vitro
Compound,inhibition [1] [%],inhibition [2] [%],inhibition [3] [%]
Oc1ccccc1CN1CCN(C(c2ccccc2)c2ccccc2)CC1,3.02,6.5,-0.06
COc1ccc(CNC2CCN(C)CC2)cc1-c1ccc(S(=O)(=O)NCc2cccnc2)s1,-1.99,0.85,5.84
Cc1cc(NCCc2ccccc2)nc(NC(=N)Nc2ccc(Cl)cc2)n1,0.08,2.1,-1.21
COc1ccc(-c2ccc(CNC(=O)c3ccc(Cl)cc3)c(F)c2)cc1CN1CCCN(C)CC1,3.27,0.3,1.71
Cc1cccc2nc(-c3ccc(-c4ccc(NC(=O)CN5CCN(C)CC5)cc4)s3)[nH]c12,-0.59,-1.98,-1.35
COc1ccc2nccc(N3CCCN(CCNCc4ccc5c(n4)NC(=O)CS5)CC3)c2n1,-4.21,-0.98,3.94
